High-throughput results from PubChem.
Cycloheximide cs: counter-screen hit for Shiga toxin inhibitors, cycloheximide. cell reporter, cycloheximide protein synthesis inhibition counterscreen. max response, %. hit rate 12% among 300,000; in the data active means max response mostly above about 13%, no sharp cut-off; inactive means mostly below about 14%; further: read at 38.3 µM for the half of the compounds with a filed dose; 0% is about no effect
SARS PLpro yeast: SARS-CoV PLP inhibition in yeast; Potency, µM (titrated, usually from 32.9 µM), for inactives: at the highest dose activity, positive = growth rescue, most hits filed as activators; hit rate 0.19% among 330,000; S. cerevisiae expressing SARS-CoV PLpro, growth rescue; further: potency means the concentration at half of the fitted maximal effect; 0% is about no effect; nearly all actives have a fitted effect of over 55% in size
Pf growth 96h: P. falciparum growth inhibition at 96 hour, primary screen for plastid delayed-death inhibitors | hit rate 6.9% among 320,000 | Potency, µM (doses to about 28.7 µM), for inactives: at the top dose activity change, negative = inhibition, actives largely listed as inhibitors | P. falciparum luciferase reporter growth, 96 h; active means well fitted inhibition curve with a large enough effect; inconclusive means small, poorly fitted or top-dose-only effect, or another doubt; inactive means no such curve, though single readings can be large or run the other way; further: potency means the concentration at half of the fitted maximal effect; on the % scale 0 is the no-effect control and ±100 the full control effect
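96 h incubation, 37 C, 5% CO2, of luciferase-reporter P. falciparum-infected RBCs (2% hematocrit, 0.05% parasitemia final) with test compounds; endpoint luminescence.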
Pf growth 48h: P. falciparum growth inhibition at 48 hours (one generation); P. falciparum luciferase growth in erythrocytes, 48 h; Potency, µM (top dose mostly 28.7 µM), without a hit: at the highest dose activity change, negative = inhibition, hits mostly inhibitors; hit rate 5.9% among 310,000; active means well fitted inhibition curve with a large enough effect; inconclusive means small, poorly fitted or top-dose-only effect, or another doubt; inactive means no such curve, though single readings can be large or run the other way; further: potency means the concentration at half of the fitted maximal effect; on the % scale 0 is the no-effect control and ±100 the full control effect
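Read-out is firefly luciferase luminescence from an integrated reporter in P. falciparum, so falling signal marks reduced parasite growth. Infected erythrocytes were at 2% hematocrit and 0.1% parasitemia (final) in Albumax-supplemented RPMI 1640.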
Shiga inhibitor: inhibitors of Shiga toxin in Vero cells. Vero cells, Shiga toxin protein synthesis inhibition reporter. inhibition, % at 38.7 µM. AID 2315. hit rate 9.2% among 290,000; in the data active means inhibition mostly above about 28%, no sharp cut-off; inactive means mostly below about 43%; further: 0% is about no effect
NS1 inh: blocks influenza NS1 protein function; Potency, µM (doses to about 46.1 µM), for inactives: at the top dose activity, positive = more growth; hit rate 0.4% among 270,000; AID 2326; further: potency means the concentration at half of the fitted maximal effect; actives are rising curves; nearly all actives have a fitted effect of over 50% in size
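OD600 was taken as the measure of yeast growth restored by compound in an NS1-expressing S. cerevisiae strain. Cells had been washed out of glucose medium and diluted 1:100 into galactose -URA medium, pH 6.0.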
Numbers without * were called inactive; ? = inconclusive; nt = no result given; + = active, no number. In the library only some 21% were active in any assay of this set; here they are far more common. Unless noted, the call rests on the fitted dose curve.

SMILES	Cycloheximide cs	SARS PLpro yeast	Pf growth 96h	Pf growth 48h	Shiga inhibitor	NS1 inh
O=c1cc(-c2ccccc2)nc2n1Cc1ccccc1-2	2.2	-6.9%	4.1%	nt	3.5	-89.6%
COCC1CCN(C(=O)c2oc3c(F)cccc3c2C)C1 (stereo not given)	22.9*	-5.3%	?	?	32.7*	-13.1%
CCOc1ccc(NC(=O)c2cc(S(=O)(=O)N3CCOCC3)cn2C)cc1	-4.5	-0.9%	106.4%	-10.8%	-1.5	6.0%
Cc1onc(C(=O)Nc2cccc(C(F)(F)F)c2)c1[N+](=O)[O-]	26.8*	-7.4%	-1.3%	20.4%	21.9	-6.8%
COc1ccc(NC(=O)CN(C)S(=O)(=O)c2ccc(Br)s2)cc1	9.8	1.7%	-25.4%	-13.9%	23.5	10.1%
CCCSc1ccc([C@@H]2[C@H]3C(=O)N(CC)C(=O)[C@H]3[C@]3(C(=O)OC)CCCCN23)cc1OC	nt	-3.5%	11.7µM*	10.4µM*	nt	nt
CC(C)CCNC(=O)CSc1nc2ccsc2c(=O)n1NC(=O)c1ccccc1	26.3*	6.6%	?	57.9%	13.3	-8.8%
CC1=C(C(=O)Nc2ccccc2C(=O)NCc2ccccc2)SCCO1	4.9	-15.6%	?	?	-2.3	-36.6%
COc1cc(C=C2C(=O)OC(C)(C)OC2=O)cc(Cl)c1OCC(=O)Nc1ccccc1	-2.1	-1.8%	-2.2%	37.0%	-5.6	-1.4%
CCOc1ccc(N=Nc2c(=O)[nH]n3c(C)cc(C)nc23)cc1	-2.7	-26.6%	-5.1%	5.0%	-4.1	-12.7%
CC(C)N=c1scc(-c2cccs2)n1/N=C/c1ccc(O)c(O)c1O	16.4*	-75.3%	?	-15.9%	59.8*	-5.0%
COC(=O)c1ccc(C(=O)OC)c(NC(=O)/C=C/C(=O)O)c1	10.9*	-0.2%	-7.7%	24.4%	31.0	10.2%
COCc1cc(=O)[nH]c(SCC(=O)c2ccccc2)n1	-2.2	-1.1%	-20.2%	2.08µM*	-3.6	0.6%
COc1cc(/C=N/NC(=O)NC23CC4CC(CC(C4)C2)C3)ccc1O	8.4	-5.4%	?	?	37.2*	-0.7%
O=c1c2ccccc2sn1-c1ccccc1	24.4*	-22.6%	nt	?	25.2	-106.6%
C=CCn1c(SCC(=O)NCc2ccccc2)nnc1C1CCCCC1	-1.6	1.4%	-13.5%	-7.3%	-9.2	-0.9%
Nn1cc(-c2ccccc2)nc1SCC(=O)NCCN1C(=O)CSC1=O	10.1	-2.9%	22.6%	24.0%	33.8	-3.4%
CCN1CCN(C(=O)C2CCCN(c3ncnc4c3nc3n4CCCCC3)C2)CC1 (stereo not given)	-0.8	3.1%	10.4µM*	?	16.2	20.8%
Cc1ccc(C(=O)NCC(=O)OCC(=O)NC(C)C2CC3CCC2C3)cc1 (stereo not given)	nt	-1.2%	68.8%	-1.2%	nt	nt
COc1cc(-c2nnc3sc(-c4cccnc4)nn23)cc(OC)c1OC	nt	nt	nt	nt	nt	-40.7%
COc1ccc(CNC(=O)Cc2ccc(NC(=O)C3=C(C)OCCS3)cc2)cc1	19.4*	2.5%	?	100.4%	56.3*	13.4%
Nn1c(COc2ccc(Cl)cc2)nc2ccccc2c1=O	24.3*	0.5%	-17.2%	71.9%	+	-4.4%
CCC(C)c1ccc(NC(=O)C2CCCN(c3ncccn3)C2)cc1 (stereo not given)	33.0*	-9.1%	8.2%	-8.2%	50.1*	-45.7%
CC(C)n1nnnc1SCC(=O)Nc1ccc2c(c1)OCCO2	56.9*	1.0%	155.7%	111.3%	117.4*	0.1%
Clc1ccc(-c2cc(CN3CCOCC3)no2)cc1	54.4*	-0.7%	180.7%	204.9%	117.8*	3.7%
SMILES	Cycloheximide cs	SARS PLpro yeast	Pf growth 96h	Pf growth 48h	Shiga inhibitor	NS1 inh
COC(=O)C1C(=O)c2c([nH]c(C(=O)OC3CCCC3C)c2C)CC1C (stereo not given)	26.5*	3.7%	19.4%	14.9%	66.5*	7.3%
CCN(CC(=O)NCc1ccccn1)S(=O)(=O)c1ccc(OC)cc1	-7.6	1.6%	-0.4%	5.0%	-8.0	1.5%
Cc1cccc(NC(=S)N/C(=N/S(=O)(=O)c2ccccc2)c2ccccc2)c1	43.9*	-3.5%	nt	78.0%	17.8*	-6.4%
O=C(COc1ncnc2ccccc12)c1ccc(Cl)cc1	26.1*	0.7%	75.8%	0.0%	79.4*	-29.0%
COc1ccc(/C=C2\SC(=S)N(CCC(=O)Nc3ccc(C(=O)O)cc3)C2=O)cc1	-2.9	1.0%	4.0%	28.9%	nt	11.7%
O=C(Nc1ccccc1C(=O)N/N=C/c1ccco1)c1ccc(F)cc1	15.1	-66.3%	?	-17.3%	14.4	13.1%
CC(CN1CCN(c2ccccc2)CC1)c1ccccc1 (stereo not given)	7.1	-13.1%	87.7%	39.8%	21.5	-0.5%
COC(C[C@H]1O[C@H]1C(=O)COCc1ccccc1)OC	-4.0	1.7%	46.7%	43.2%	-2.6	3.4%
COc1ccc(-c2sc(Nc3ccccc3)n[n+]2-c2ccc(F)cc2)c(C)c1C	1.9	1.3%	10.4µM*	?	-11.8	-6.8%
O=C1OC(c2ccccc2)=N/C1=C\N1CCCCC1	42.1*	-6.9%	424.7%	106.1%	61.2*	-46.2%
C=CCOc1c(Cl)cc(CNCCCN2CCOCC2)cc1OC	-1.7	1.4%	?	-10.8%	-8.7	11.3%
O=C(O)c1ccc(Sc2nnc3ccccn23)c([N+](=O)[O-])c1	1.0	0.1%	-3.0%	-16.5%	25.7	2.1%
O=C(Nc1ccc(F)cc1)Nc1nnc(Cc2ccccc2F)s1	-3.3	-0.9%	10.4µM*	?	nt	10.2%
CC(NC(=O)c1ccccc1)C(=O)N/N=C/c1cccc([N+](=O)[O-])c1 (stereo not given)	17.4*	-1.1%	29.4%	40.8%	92.8	nt
COC(=O)c1nnn(CC(=O)Nc2cccc(Cl)c2C)c1C(=O)OC	-2.9	5.1%	-1.2%	nt	-14.3	9.9%
Cc1cc(C)n(CCC(=O)N/N=C/c2c(O)ccc3ccccc23)n1	-4.4	-1.3%	?	6.57µM*	3.3	-64.2%
Cc1ccc(O)c(C(=O)c2cnc(/N=C(\N)N(C)C)nc2)c1	-6.6	5.7%	19.0%	7.7%	2.7	7.8%
COC(=O)c1cc(=O)c2c(C)nc(C(Cl)(Cl)Cl)nc2[nH]1	1.0	-7.8%	126.1%	355.0%	-1.3	nt
COc1ccc(OC)c(N=C2SCCCN2C(=O)c2ccc(N3C(=O)CCC3=O)cc2)c1	nt	1.8%	?	-27.8%	nt	nt
O=C(Nc1ccc(Br)cc1)c1cc([N+](=O)[O-])cc([N+](=O)[O-])c1	-3.2	3.6%	4.5%	2.62µM*	nt	4.9%
CC1=C(C(=O)N(C)C)C(c2ccc(C)s2)NC(=S)N1 (stereo not given)	5.9	0.4%	18.3%	1.3%	-6.2	nt
O=C(CCCNC(=O)/C(=C/c1ccc(F)cc1)NC(=O)c1ccccc1)OCc1ccccc1	-7.5	8.5%	?	-23.3%	-10.1	-26.5%
Cc1ccc(-c2nc3cc(N)ccc3o2)c(C)c1	33.2*	1.0%	213.3%	273.5%	66.0*	6.9%
O=C(N/N=C/C1CC=CCC1)c1cc(Br)ccc1O (stereo not given)	30.5*	?	32.9%	1.5%	9.1	-26.2%
